# Screens from PubChem.
# Ba/F3 V617F tox: loss of viability in JAK2V617F-driven Ba/F3 cells. 1.1% of 220,000 active. inhibition, % at 5.6 µM. AID 1446. Ba/F3 EpoR-JAK2V617F viability, ATP luminescence;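 active means inhibition above the campaign mean plus 3 SD over all tested compounds, cut at about 24% in these data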;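 further: cytokine-independent growth of Ba/F3 cells driven by EpoR plus mutant JAK2; 0% = DMSO-treated cells and 100% = JAK inhibitor I control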
# IEC-6 tox: IEC-6 cytotoxicity, counter-screen for KLF5 inhibitors; luminescence viability; inhibition, % at 5 µM; 0.78% of 290,000 active;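 further: 0% = plate median of test compound wells and 100% = cytotoxic reference compound wells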
# APP 5UTR inh: APP translation inhibition. 0.82% of 190,000 active. inhibition, % at 2 µM. SH-SY5Y APP 5'UTR-luciferase reporter, luminescence;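 active means inhibition above a set limit, derived from the sample mean plus 3 SD, cut at about 45% in these data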
# BaF3 tox: reduces parental Ba/F3 cell viability, JAK2V617F counter-screen. CellTiter-Glo ATP luminescence. inhibition, % at 5.6 µM. 1.1% of 220,000 active. AID 1486;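 active means inhibition above a per-campaign cutoff, the mean inhibition of all tested compounds plus 3 SD, cut at about 27% in these data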;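 further: 0% = DMSO wells and 100% = JAK Inhibitor I control wells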
# KLF5 inhibitor: inhibitors of KLF5 expression | DLD-1 KLF5 promoter-luciferase reporter, luminescence | inhibition, % at 5 µM | 0.23% of 290,000 active;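 active means inhibition above a per-plate limit of that plate's mean compound inhibition plus 3 SD, cut at about 60% in these data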;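 further: 0% = DMSO wells and 100% = LY294002 at 200 µM; higher means less KLF5 promoter-driven luciferase light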
# IEC-6 tox confirm: IEC-6 cytotoxicity, confirmation assay. shares compounds with IEC-6 tox. IEC-6 rat intestinal epithelial viability, luminescence. inhibition, % at 5 µM. 63% of 1,900 active. AID 1907;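 further: 0% = vehicle and 100% = reference cytotoxic drug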
# * marks the source's active call; other numbers are inactive results; / = no result given. Only some compounds are listed: those with a hit (about 1.8% of all), similar ones and a draw of the others. Unless noted, no stated cut-off is given here; in the data, active means inhibition above about 22%; inactive means the rest.
SMILES,Ba/F3 V617F tox,IEC-6 tox,APP 5UTR inh,BaF3 tox,KLF5 inhibitor,IEC-6 tox confirm
O=C(N/C(=C\c1ccccc1)C(=O)N1CCCCC1)c1ccc(Br)o1,/,4.9,/,/,-15.7,/
Nc1ccc(NC(=O)c2ccco2)c(Cl)c1,0.2,-1.9,-7.3,3.5,-39.6,/
Cc1nc2cc(NC(=O)c3ccc([N+](=O)[O-])s3)ccc2s1,/,30.4*,/,/,29.3,19.1
c1cnc2ccc(C(c3nnnn3C3CCCCC3)N3CCCCC3)cc2c1 (stereo unspecified),-1.2,0.4,3.2,3.1,-38.2,/
CC(C)C(=O)NC(c1cccc([N+](=O)[O-])c1)c1ccc2cccnc2c1O (stereo unspecified),/,25.0*,/,/,78.9*,67.0*
CCn1c(-c2ccc(N(C)C)cc2)nc2ccccc21,77.9*,30.2*,-95.6,67.8*,-88.7,6.0
O=C(/C=C/c1ccccc1)C1=C(O)C(=O)N(CCO)C1c1ccccc1[N+](=O)[O-] (stereo unspecified),-2.4,-1.1,20.5,5.9,-17.9,/
Cc1ccccc1CN1CCN(Cc2cc(=O)c3ccccc3[nH]2)CC1CCO (stereo unspecified),/,-1.1,/,/,-7.6,/
COc1cc(C(=O)NCCOc2cc(C)cc(C)c2)cc(OC)c1OC,/,61.8*,/,/,46.6,42.1*
Cc1nn(-c2ccccc2)c(Cl)c1C(=O)NCC(C)c1ccccc1 (stereo unspecified),/,-2.8,/,/,-35.9,/
Fc1ccc(NC(=S)N2CCOCC2)cc1Cl,96.6*,58.1*,-14.4,100.3*,6.1,7.9
O=S(=O)(Nc1cccc2cccnc12)c1ccc(S(=O)(=O)N2CCCC2)cc1,2.9,31.5*,-3.9,6.4,7.2,35.5*
O=C(NC(=S)NC1C2CC3CC(C2)CC1C3)c1ccccc1 (stereo unspecified),/,2.7,/,/,-15.5,/
CCN(CC)C(=O)Oc1ccc2oc(=O)cc(-c3cc4cccc(OC)c4o3)c2c1,/,-1.3,/,/,-2.4,/
CCCN(CCC)CCNC(=O)c1cc2c(-c3ccc(Cl)cc3)nn(C)c2s1,/,21.9*,/,/,-3.2,14.8
Cc1cccc2cc(/C=N/Nc3ccc(C(=O)O)cc3)c(Cl)nc12,11.1,27.1*,/,8.9,-127.9,48.0*
CC(=O)Nc1ccc(NC2=C/C(=N/S(=O)(=O)c3cccs3)c3ccccc3C2=O)cc1,3.3,43.3*,34.9,3.1,-32.5,3.9
Cc1cc(C)n(-c2nc3ccccc3c(=O)n2OCC(=O)N(C)C)n1,-0.7,0.9,3.0,4.5,-15.2,/
CCN1CCN(c2nc(Nc3cccc(OC)c3)nc(N)c2[N+](=O)[O-])CC1,/,23.5*,/,/,12.9,8.0
O=C(NCc1ccco1)c1ccc(CNc2c(N3CCCCC3)c(=O)c2=O)cc1,2.5,-1.7,18.6,8.4,-4.3,/
CC1CCc2c(C(=O)Nc3cccc(-c4nn[nH]n4)c3)csc2C1 (stereo unspecified),/,41.8*,/,/,-32.0,-4.9
Cc1ccc(-c2nc(Nc3ccc(O)cc3)c3ccccc3n2)cc1,/,5.4,/,/,-30.5,/
COc1cc(CN2CCc3ccccc3C2)ccc1O,96.6*,29.7*,/,102.6*,18.7,15.9
O=C(O)c1nn(CCOc2c(Cl)cccc2Cl)c(=O)c2ccccc12,/,39.7*,/,/,29.3,17.7
Cc1ccc(NC(=O)c2nc(S(=O)(=O)Cc3ccccc3)ncc2Cl)cc1,/,97.0*,/,/,12.6,18.9
SMILES,Ba/F3 V617F tox,IEC-6 tox,APP 5UTR inh,BaF3 tox,KLF5 inhibitor,IEC-6 tox confirm
COc1ccc(CN(C)c2ncnc3sccc23)c(OC)c1OC,/,23.0*,/,/,32.2,9.8
Cc1ccc(Cn2nnnc2CN2CCC(c3nc4ccc(Cl)cc4[nH]3)CC2)cc1,91.9*,88.4*,67.7*,82.3*,46.0,54.4*
CCn1c(SCC(=O)Nc2ccc(F)cc2)nnc1C1CC1,/,-1.4,/,/,-18.1,/
O=C(CSc1cn[nH]n1)Nc1ccc(Cl)cc1Cl,/,5.8,/,/,-25.7,/
COc1ccc(C(=O)Nc2ccc(N3CCN(C(=O)c4ccccc4)CC3)cc2)cc1[N+](=O)[O-],8.4,1.0,-2.9,14.6,-44.2,/
c1ccc2c(-c3csc(-c4ccncc4)n3)c[nH]c2c1,-1.5,82.0*,-30.8,15.5,-109.1,92.8*
CN(C)CCCNC(NC(=O)/C=C/c1ccccc1)C(Cl)(Cl)Cl (stereo unspecified),-2.4,-1.9,/,-1.9,-13.7,/
COc1ccc2oc(-c3ccccc3[N+](=O)[O-])cc(=O)c2c1,65.3*,44.1*,2.0,53.0*,-27.8,47.7*
CC(C)(C)C(=O)N1CCN(c2ccc(NC(=O)c3ccc([N+](=O)[O-])o3)cc2)CC1,/,100.9*,/,/,47.1,58.5*
O=C(c1c[nH]c2ccccc12)C(Cl)c1ccccc1 (stereo unspecified),/,32.9*,/,/,18.0,12.7
CC(C)[C@H](NC(=O)N1c2ccccc2NC(=O)[C@@H]1C(C)C)C(=O)N1CCC[C@H]1C(=O)O,/,4.8,/,/,-11.4,/
